The whole screen tested about 13,000 compounds, of which about 3,200 (25%) showed an effect of 50% or more. This is one part of the list.
Test system: P. falciparum stage V gametocytes
Design: BacTiter-Glo ATP luminescence viability of purified stage V gametocytes in 384-well plates, per cent inhibition versus DMSO
Details: 48 h, 5 µM; inhibitor

Compound | % Inhibition [%]
O=C(Nc1ccccc1)N(Cc1ccccc1-c1cccc(CNC2CCCC2)c1)C1CCN(Cc2ccccc2)CC1 [TCMDC-140581] | 108.7
CC1(C)N=C(N)N=C(N)N1O [TCMDC-131576] | -2.875
COC[C@H]1CCCN1Cc1ccc(-c2ccc(-c3nc4ccccc4[nH]3)s2)cc1 [TCMDC-136785] | -1.728
CN1CCC(C(=O)Nc2ccc(-c3ccc(-c4nc5cc(C(F)(F)F)ccc5[nH]4)s3)cc2)CC1 [TCMDC-132183] | -1.127
Cc1ccc(/C=C/C(=O)NCCCCCN2CCCN(C(=O)Nc3ccc(Cl)c(Cl)c3)CC2)cc1 [TCMDC-136111] | -64.67
COc1ccc2nccc([C@@H](O)CN3CCC(NC(=O)/C(=C/c4ccccc4)c4ccc(-c5ccccc5)cc4)CC3)c2c1 [TCMDC-141115] | 0.831
Clc1ccc(-c2cnc3ccc(NCc4ccncc4)nn23)cc1 [TCMDC-136682] | 21.16
c1ccc(-c2cc(NCCCCNc3cc(-c4ccccc4)nc4ccccc34)c3ccccc3n2)cc1 [TCMDC-137738] | 98.03
CCOc1c(N2CCN(CCCCNC(=O)c3ccc(NC(=O)c4ccc(Cl)cc4)cc3)CC2)ccc2ccccc12 [TCMDC-138522] | 6.305
CCN(CC)Cc1ccc2c(=O)cc(CCc3cccc(F)c3F)n(CC(=O)N(Cc3ccc(-c4ccc(C(F)(F)F)cc4)cc3)C(C)C)c2c1 [TCMDC-141567] | 74.8
CCCc1cc([C@@H](O)[C@@H]2C[C@@H]3CCN2C[C@@H]3CC)c2ccccc2n1 [TCMDC-131428] | -9.828
O=C(Cc1cccc2ccccc12)NC1CCN(c2ccnc3cc(Cl)ccc23)C1 (stereo not drawn) [TCMDC-133666] | -21.93
CC(ON1C(N)=NC(N)=NC1(C)C)c1ccccc1 (stereo not drawn) [TCMDC-131596] | 28.25
CCN(CC)CCCn1c(N)c(-c2nc3ccccc3[nH]2)c2nc(C#N)c(C#N)nc21 [TCMDC-123680] | 117
CCc1nc(N)nc(N)c1-c1ccc(F)cc1 [TCMDC-137722] | 5.569
CCCOc1ccc(CCCON2C(N)=NC(N)=NC2(C)C)cc1 [TCMDC-131757] | 14.14
O=S(=O)(c1c(Cl)cccc1Cl)N1CCCCC(c2ccc(C(F)(F)F)cc2)=N1 [TCMDC-134537] | 50.16
Cc1noc(C)c1-c1cccc(CNCc2ccc(-c3cccc(-c4nc5cccc(C)c5[nH]4)c3)cc2)c1.O=C(O)C(F)(F)F [TCMDC-133052] | -22.75
COc1ccccc1C1CCN(C2CCC(NC(=O)/C=C/c3ccc(C(F)(F)F)cc3)CC2)CC1 (stereo not drawn) [TCMDC-133487] | 28.53
Fc1cccc(COc2ccc(Nc3ncnc4sc(C#CCNC5CCC5)cc34)cc2Cl)c1 [TCMDC-138785] | 4.873
O=c1c2c([nH]c3cc(Cl)ccc13)CCCC2 [TCMDC-123504] | 42.94
CC(C)C[C@@H](/C=N/N1CC(=O)NC1=O)NC(=O)[C@H](CC(C)C)NC(=O)c1ccc(OCCN2CCOCC2)cc1 [TCMDC-136200] | 6.414
OCC1CCN(Cc2cccc(-c3ccc(-c4nc5ccc(F)cc5[nH]4)cc3)c2)CC1 [TCMDC-133934] | -11.78
Cc1sc(N2CCCCC2)nc1C(=O)Nc1ccc(F)cc1C(F)(F)F [TCMDC-134301] | -22.08

Compound | % Inhibition [%]
CN(CC(=O)N1CCN(S(=O)(=O)c2cccc(Cl)c2)CC1CN1CCCC1)c1ccc(Cl)c(Cl)c1 (stereo not drawn) [TCMDC-136893] | 71.55
COc1ccc2nccc([C@@H](O)CN3CCC(NCc4cc5cccc(OC)c5o4)CC3)c2c1 [TCMDC-140683] | -7.327
N[C@@H](COc1cccc2c(-c3ccncc3)c(-c3cccc(NC(=O)Nc4ccccc4)c3)nn12)c1ccccc1 [TCMDC-135512] | 8.625
CO/C(=C\C=C\c1cc2cc(Cl)c(Cl)cc2[nH]1)C(=O)NCCCN1CCN(c2cccc(CCO)c2)CC1 [TCMDC-139549] | -37.75
Nc1ncc(-c2ccccc2)cc1-c1nc2cc(Cl)c(F)cc2[nH]1 [TCMDC-138783] | -16.12
COc1ccc(NC(=O)[C@H](CC(C)C)Nc2cc(C)nc(NCCc3ccc(F)cc3)n2)cc1 [TCMDC-134793] | 11.38
CN1CCCC(CN2CCN(Cc3ccc(-c4cccc(-c5nc6ccc(F)cc6[nH]5)c4)cc3)CC2)C1 (stereo not drawn) [TCMDC-133883] | 67.8
Cc1cccc2[nH]c(-c3cccc(-c4ccc(NC(=O)C5CCCO5)cc4)c3)nc12 (stereo not drawn) [TCMDC-136969] | -0.7596
COc1ccccc1C1CCN(CCCCNC(=O)c2ccc(/C=C/c3cc(Cl)cc(Cl)c3)cc2)CC1 [TCMDC-138241] | 103.9
CCNc1cc(C(=O)N[C@@H](Cc2ccccc2)[C@H](O)CNC(C)CC(C)C)c(F)c(N2CCCCS2(=O)=O)c1 (stereo partly drawn) [TCMDC-135167] | 44.92
COc1cc(C)cc(CN2CCC(Cc3ccccc3)CC2)c1O [TCMDC-124540] | -75.55
CCc1nc2nc(C)cc(Nc3cc(C)cc(C)c3)n2n1 [TCMDC-124402] | 51.49
COc1cccc2c(NCCNc3ccnc4c(OC)cccc34)ccnc12 [TCMDC-137880] | 30.12
O=C(c1ccc(-c2cccc(-c3nc4cc(F)ccc4[nH]3)c2)cc1)N1CCCCC1CN1CCC(O)C1 (stereo not drawn) [TCMDC-132344] | 80.27
Cc1ccc(Nc2ccnc3cc(-c4nccs4)ccc23)cc1C(O)c1ccccc1 (stereo not drawn) [TCMDC-138338] | -2.553
CC(C)CNC(=O)CN1C(=O)C(c2ccccc2)(c2ccccc2)N=C1N [TCMDC-137006] | -9.905
CN(C)C(=O)c1cc(CNCc2ccccc2)ccc1-c1cccc(CNCc2ccc(-c3ccccc3)cc2)c1 [TCMDC-139617] | 33.8
COc1cc(Cc2cnc3nc(N)nc(N)c3c2C)cc(OC)c1OC [TCMDC-138058] | -6.965
Cc1ccc(NC(=O)c2ccc3ncccc3c2)cc1OC1CCN(Cc2ccsc2)CC1 [TCMDC-134270] | 12.12
CC(C)C[C@H](NC(=O)c1cc2cc(OCCN3CCNCC3)ccc2o1)C(=O)NC1CC[C@@H](C)N(C(=O)Nc2ccc(Cl)cc2)CC1=O (stereo partly drawn) [TCMDC-133539] | 8.489
CNc1c2c(nc3ccc(NC(=O)CCCCCCc4ccccc4)cc13)CCCC2 [TCMDC-139066] | 79.48
CC(=O)Nc1nc(C(=O)Nc2ccc(-c3cccc(-c4nc5c(C)cccc5[nH]4)c3)cc2)cs1 [TCMDC-137131] | -2.039
CCNc1cc(C)nc(Nc2ccc(NC(=O)c3ccco3)cc2)n1 [TCMDC-124982] | -6.858
Nc1ccc(-c2ccc3ccnc(N)c3c2)cc1 [TCMDC-136763] | -16.03

Compound | % Inhibition [%]
C=CCn1c(Sc2ccc(C#N)c([N+](=O)[O-])c2)nnc1-c1cc(OC)cc(OC)c1 [TCMDC-135590] | 71.82
CC(C)c1ccc(NC(=S)NN=Cc2ccccn2)cc1 [TCMDC-125520] | 108.1
CCC(C)CNC(=O)CN1CN(c2ccccc2)C2(CCN(C(=O)c3ccc(Br)cc3)CC2)C1=O (stereo not drawn) [TCMDC-125167] | -9.167
N#Cc1ccc(C=Cc2nccc3c2[nH]c2ccccc23)cc1 [TCMDC-124483] | -0.1389
COc1c(C2=CCN(CCCCNC(=O)c3ccc(-c4ccc(C#N)cc4)cc3)CC2)c(C)cc2c1C(C)(C)CCC2(C)C [TCMDC-135480] | 3.716
CCC1(CC)CN(c2ccccc2)c2ccc(O)cc2S(=O)(=O)C1CC(C)C (stereo not drawn) [TCMDC-137217] | -89.07
CN1CCCN(Cc2cccc(-c3cccc(NC(=O)c4ccc(C#N)cc4)c3)c2)CC1 [TCMDC-132655] | 11.69
O=S(=O)(Nc1cccc(CCN2CCCCC2CCN2CCCC2)c1)c1ccc(-c2ccccc2)cc1 (stereo not drawn) [TCMDC-134093] | 39.18
N#Cc1cnc2cc(-c3cnc(CNCCN4CCOCC4)s3)ccc2c1Nc1ccc(Oc2ccccc2)cc1 [TCMDC-138611] | 2.275
COc1ccc2nc(-c3ccc(C(=O)NCCCN4CCN(c5cc(Cl)ccc5OC)CC4)cc3)[nH]c2c1 [TCMDC-140024] | -1.879
CC(C)(CNCCOc1ccc(Cl)cc1)c1nc(-c2ccc(Cl)c(O)c2)c(-c2ccnc(N)n2)[nH]1 [TCMDC-141161] | 36.73
O=C(/C=C/c1ccccc1Cl)Nc1ccc(Br)c(OCCN2CCC(O)(c3ccccc3)CC2)c1 [TCMDC-140960] | 2.038
Cc1cc(N(C)C2CCN(C)CC2)nc(Nc2ccc(Br)cc2)n1 [TCMDC-137015] | 43.74
COc1ccc(CNC(=O)NC2CCN(c3ccnc(Nc4ccc(F)cc4)n3)CC2)cc1 [TCMDC-133631] | 1.923
Cc1cc(-c2ccc(O)c(CNC3CCCCC3)c2)cnc1N [TCMDC-138129] | -11.73
CCOC(=O)Nc1cc(-c2csc(N=C(N)N)n2)cc([N+](=O)[O-])c1 [TCMDC-137230] | -82.77
Cn1c(NC(=O)C2CCC(CNC(=O)c3ccc(O)c(-c4cccc([N+](=O)[O-])c4)c3)CC2)nc2ccccc21 (stereo not drawn) [TCMDC-140883] | 1.197
Cc1cc(N[C@@H](Cc2ccccc2)C(=O)NCCOc2ccccc2)nc(NCCc2ccc(F)cc2)n1 [TCMDC-134789] | 64.78
O=C(NC1CCN(Cc2ccccc2)CC1)c1ccc(-c2nc3cc(F)c(F)cc3[nH]2)s1 [TCMDC-140452] | 7.821
NCC1CCCN1Cc1cccc(-c2ccc(-c3nc4ccc(C(F)(F)F)cc4[nH]3)cc2)c1 (stereo not drawn) [TCMDC-132996] | 21.42
O=C(C=Cc1ccc(Cl)c(Cl)c1)NCCCCCN1CCC(CCNS(=O)(=O)c2ccc(F)cc2)CC1 [TCMDC-139585] | 78.1
COc1ccc(-c2cn3c(C(=O)Nc4ccccc4Cl)c(-c4ccccc4)c4c3n2CCCC4)cc1 [TCMDC-125125] | -39.86
COc1ccc(CNC2Cc3ccccc3C2)cc1-c1ccc(S(=O)(=O)NCCN2CCCC2)cc1 [TCMDC-132248] | 107.9
Cc1cccc2nc(-c3ccc(-c4ccc(CNCc5ccc(CN)cc5)cc4)s3)[nH]c12 [TCMDC-132809] | 97.61

Reference: PMC4552634, “A New Set of Chemical Starting Points with Plasmodium falciparum Transmission-Blocking Potential for Antimalarial Drug Discovery” (PLoS ONE, 2015)
